Assay results from PubChem BioAssay (Tox21).
Results filed as inconclusive are left out. Where a call stands in place of a potency, no number is given. Activity calls are given as the source filed them. Unless noted, calls follow the shape of the full dose curve.

Legend:
[1] = Nuclear factor erythroid 2-related factor 2/antioxidant responsive element (Nrf2/ARE) small molecule agonists: luciferase reporter gene qHTS assay in human keratinocytes (AID 1919969); also: nearly all actives have a fitted effect of over 35% in size; also: potency is read from the fitted curve at half-maximal effect
[2] = target: Gonadotropin-releasing hormone receptor (Homo sapiens) (UniProt P30968); assay: Human gonadotropin-releasing hormone receptor (GnRHR) small molecule agonists, calcium flux assay in GnRHR-HEK293 cells (AID 1920063); also: nearly all actives have a fitted effect of over 35% in size
Procedure, shortened: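 Intracellular calcium rise is the read-out: engineered human GnRHR HEK293 cells, dye-loaded, are exposed to DMSO-dissolved compounds and fluorescence at Ex/Em 480/540 is tracked for 3 min.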

[3] = target: KiSS-1 receptor (Homo sapiens) (UniProt Q969F8); assay: Human kisspeptin (KISS1R) small molecule agonists, calcium flux assay in KISS1R-HEK293 cells (AID 1920064; active = well fitted activation curve with a large enough effect in the repeat runs)
Procedure, shortened: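 Concentration-response testing used 15 concentrations in triplicate on human KISS1R-expressing HEK293 cells. Calcium-dependent fluorescence (Ex/Em 480/540) was followed kinetically for 3 min after compound transfer.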

[4] = G protein-coupled receptor (GPCR) small molecule agonists, calcium flux assay: HEK293 wild type cell line counter screen (AID 1920065)
Procedure, shortened: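 Fluorescence intensity signals activation. After overnight (18 h) culture and a 1 h calcium dye load at 37 C, compounds are added by pin tool and the plate read at 480/540 nm for 3 min in 1 s steps.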

[5] = p53 small molecule agonists, cell-based qHTS assay with human liver microsomes (AID 1963577);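 also: p53 response element beta-lactamase reporter cells with liver microsomes plus NADPH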
Procedure, shortened: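 16 h, 37 C exposure of p53RE-bla cells to compounds with human liver microsomes and NADPH (0.5 mg/mL final each); detection via LiveBLAzer mixture, 2 h dark at room temperature.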

[6] = p53 small molecule agonists, cell-based qHTS assay with rat liver microsomes (AID 1963578)
Procedure, shortened: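 With rat liver microsomes and NADPH present (0.5 mg/mL final each), p53RE-bla cells are treated with compound for 16 h at 37 C. LiveBLAzer detection mixture is then applied for 2 h at room temperature in the dark.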

[7] = p53 small molecule agonists, cell-based qHTS assay with human liver microsomes: qHTS cell viability counter screen (AID 1963579); also: nearly all actives have a fitted effect of over 45% in size
Procedure, shortened: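 In this multiplexed counter screen, the reporter plates were subsequently treated with CellTiter-Glo so that cell viability, reflected by luminescence, could be recorded for p53RE-bla cells dosed 16 h with compounds under microsomal activation (HLM and NADPH).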

[8] = p53 small molecule agonists, cell-based qHTS assay: qHTS cell viability counter screen (AID 1963581); also: nearly all actives have a fitted effect of over 45% in size
Procedure, shortened: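 Luminescence from CellTiter-Glo, reflecting ATP content, serves as the cytotoxicity measure; it is taken after the 2 h reporter substrate step in HCT-116 p53RE-bla cells dosed for 16 h at 37 C.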

[9] = p53 small molecule agonists, cell-based qHTS assay (AID 1963582; active = well fitted activation curve with a large enough effect in the signal ratio in the repeat runs, not every such curve was filed as active; the % refers to the signal ratio)
Procedure, shortened: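 After plating, p53RE-bla cells sat 5 h in the incubator; compounds or DMSO vehicle were pinned in; a 16 h incubation at 37 C followed; FRET substrate was added and, 2 h later at RT, fluorescence was measured.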

[10] = target: 5-hydroxytryptamine receptor 2A (Homo sapiens) (UniProt P28223); assay: 5-hydroxytryptamine receptor 2A (HTR2A) small molecule antagonists, cell-based qHTS assay (AID 1963586); also: nearly all actives have a fitted effect of over 45% in size
Procedure, shortened: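 CHO cells stably expressing human HTR2A were plated for 18 h at 37 C, then loaded with calcium dye for 1 h. Compounds were preincubated 5 min at room temperature before DOI (4 nM solution) was added. Kinetic fluorescence was read for 3 min.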

[11] = target: 5-hydroxytryptamine receptor 2A (Homo sapiens) (UniProt P28223); assay: 5-hydroxytryptamine receptor 2A (HTR2A) small molecule agonists, cell-based qHTS assay (AID 1963587); also: nearly all actives have a fitted effect of over 30% in size; also: potency is read from the fitted curve at half-maximal effect
Procedure, shortened: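 HTR2A-CHO cells, plated 18 h at 37 C/5% CO2, dye-loaded 1 h at 37 C; compounds in DMSO added by pin tool (agonist mode). Intracellular calcium flux read as kinetic fluorescence on FDSS over 2 min at 1 s intervals.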

[12] = target: Muscarinic acetylcholine receptor M1 (Homo sapiens) (UniProt P11229); assay: Cholinergic receptor muscarinic 1 (CHRM1) small molecule agonists, cell-based qHTS assay (AID 1963589); also: nearly all actives have a fitted effect of over 35% in size
Procedure, shortened: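 Fluorescent calcium dye reports M1 activation in stably transfected CHO cells. Compounds, 15 concentrations, added after 1 h dye loading at 37 C; kinetic reading at 1 sec intervals.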

[13] = cAMP Responsive Elements (CRE) small molecule agonists, cell-based qHTS assay (AID 1963590)
Procedure, shortened: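 Compound exposure lasted 3 h at 37 C/5% CO2 in CRE-bla HEK 293T cells grown in assay medium with 10% dialyzed FBS and 25 mM HEPES. Reporter signal came from LiveBLAzer B/G FRET substrate, 2 h, room temperature.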

[14] = target: Beta-2 adrenergic receptor (Homo sapiens) (UniProt P07550); assay: Adrenergic beta2 receptor (ADRB2) small molecule antagonists, cell-based qHTS assay (AID 1963592); also: series mostly up to about 92 µM; nearly all actives have a fitted effect of over 50% in size
Procedure, shortened: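 Assay format: CHO-ADRB2 cells, 18-20hr seeding at 37C/5% CO2, then compound plus 1nM isoproterenol agonist mix for 0.5hr RT. Homogeneous time-resolved fluorescence cAMP detection after 1hr, expressed as 665/615 nm ratio.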

[15] = target: D(2) dopamine receptor (Homo sapiens) (UniProt P14416); assay: Dopamine D2 receptor (DRD2) small molecule antagonists, cell-based qHTS assay (AID 1963595; active = well fitted inhibition curve with a large enough effect in the signal ratio in the repeat runs, with a control signal flat; the % refers to the signal ratio)
Procedure, shortened: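 HEK293 cells stably expressing DRD2 were preincubated with 0.1 mM Ro20-1724, then with compound for 10 min at room temperature. Cells were stimulated with 200 nM NKH477 plus 12 nM quinpirole for 30 min, and cAMP was read by HTRF.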

[16] = target: Muscarinic acetylcholine receptor M1 (Homo sapiens) (UniProt P11229); assay: Cholinergic receptor muscarinic 1 (CHRM1) small molecule antagonists, cell-based qHTS assay (AID 1963588); also: nearly all actives have a fitted effect of over 40% in size; also: potency is read from the fitted curve at half-maximal effect
Procedure, shortened: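 Compounds were tested at 15 concentrations in three independent runs. Dye-loaded CHRM1-CHO cells were exposed 5 min at room temperature before stimulation by acetylcholine added at 50nM. Intracellular calcium was read kinetically on FDSS for 3 min.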

[17] = cAMP Responsive Elements (CRE) small molecule antagonists, cell-based qHTS assay (AID 1963591; active = well fitted inhibition curve with a large enough effect in the signal ratio in the repeat runs, not every such curve was filed as active; the % refers to the signal ratio; also: potency is read from the fitted curve at half-maximal effect)
Procedure, shortened: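 Stimulation used NKH477 at a final 0.25 uM for 3 h in compound-treated CRE-bla HEK293T cells, seeded 18 h beforehand. Reporter activity was measured with LiveBLAzer B/G FRET substrate after 2 h at room temperature.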

[18] = target: Beta-2 adrenergic receptor (Homo sapiens) (UniProt P07550); assay: Adrenergic beta2 receptor (ADRB2) small molecule agonists, cell-based qHTS assay (AID 1963593);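 also: CHO cells stably overexpressing human ADRB2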
Procedure, shortened: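 CHO cells stably over-expressing ADRB2 were plated overnight at 37C, then dosed with compounds plus a stimulation mix containing 100uM IBMX and 25uM Ro-20-1724 for 0.5hr at room temperature. cAMP was measured by HTRF competition, 1hr.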

[19] = target: D(2) dopamine receptor (Homo sapiens) (UniProt P14416); assay: Dopamine D2 receptor (DRD2) small molecule agonists, cell-based qHTS assay (AID 1963594); also: nearly all actives have a fitted effect of over 35% in size
Procedure, shortened: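 HEK293 cells stably expressing DRD2 were cultured 24 h at 37 C, then given Ro20-1724 (0.1 mM final) and compounds for 10 min at room temperature. NKH477 (200nM) was then added for 30 min. cAMP was read by HTRF.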

[20] = p53 small molecule agonists, cell-based qHTS assay with rat liver microsomes: qHTS cell viability counter screen (AID 1963580); also: nearly all actives have a fitted effect of over 45% in size
Procedure, shortened: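 Counter screen for cytotoxicity under metabolic activation: rat liver microsomes and NADPH, 0.5 mg/mL final each, added with compounds to p53RE-bla HCT-116 cells; 16 h at 37 C, then ATP luminescence read.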

Muscarinic acetylcholine receptor M1 (Homo sapiens), sequence (P11229 whole entry, looked up): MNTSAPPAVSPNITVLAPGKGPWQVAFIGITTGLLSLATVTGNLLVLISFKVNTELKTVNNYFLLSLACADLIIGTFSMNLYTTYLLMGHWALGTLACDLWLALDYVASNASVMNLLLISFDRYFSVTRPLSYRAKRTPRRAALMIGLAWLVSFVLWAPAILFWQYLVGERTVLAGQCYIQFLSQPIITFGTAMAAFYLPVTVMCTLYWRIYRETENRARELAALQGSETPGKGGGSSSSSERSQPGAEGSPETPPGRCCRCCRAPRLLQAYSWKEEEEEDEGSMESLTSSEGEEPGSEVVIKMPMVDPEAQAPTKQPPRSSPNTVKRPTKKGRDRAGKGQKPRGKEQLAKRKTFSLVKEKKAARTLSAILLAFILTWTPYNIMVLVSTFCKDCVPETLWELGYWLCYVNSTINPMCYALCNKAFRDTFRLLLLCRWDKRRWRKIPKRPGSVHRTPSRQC
5-hydroxytryptamine receptor 2A (Homo sapiens), sequence (P28223 whole entry, looked up): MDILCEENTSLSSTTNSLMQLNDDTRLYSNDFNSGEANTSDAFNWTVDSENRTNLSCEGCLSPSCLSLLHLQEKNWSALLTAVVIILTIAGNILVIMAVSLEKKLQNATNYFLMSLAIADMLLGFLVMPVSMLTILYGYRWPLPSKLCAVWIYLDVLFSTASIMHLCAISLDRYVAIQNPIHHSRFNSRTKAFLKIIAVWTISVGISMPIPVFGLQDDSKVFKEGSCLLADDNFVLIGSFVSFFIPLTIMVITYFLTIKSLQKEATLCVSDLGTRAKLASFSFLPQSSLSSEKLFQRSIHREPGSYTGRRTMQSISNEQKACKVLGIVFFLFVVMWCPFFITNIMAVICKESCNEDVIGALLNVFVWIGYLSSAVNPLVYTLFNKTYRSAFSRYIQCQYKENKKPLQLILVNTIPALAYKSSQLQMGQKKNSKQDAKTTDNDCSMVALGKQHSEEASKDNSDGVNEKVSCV
Gonadotropin-releasing hormone receptor (Homo sapiens), sequence (P30968 whole entry, looked up): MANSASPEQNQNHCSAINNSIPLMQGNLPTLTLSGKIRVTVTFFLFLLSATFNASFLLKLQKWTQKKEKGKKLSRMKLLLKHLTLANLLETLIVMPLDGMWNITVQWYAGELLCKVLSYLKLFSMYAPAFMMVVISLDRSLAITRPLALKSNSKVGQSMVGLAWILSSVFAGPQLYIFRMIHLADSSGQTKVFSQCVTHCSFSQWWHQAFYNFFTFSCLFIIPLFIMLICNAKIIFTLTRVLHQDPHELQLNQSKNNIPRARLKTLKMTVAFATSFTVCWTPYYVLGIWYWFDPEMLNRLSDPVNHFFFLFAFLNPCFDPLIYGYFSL
D(2) dopamine receptor (Homo sapiens), sequence (P14416 whole entry, looked up): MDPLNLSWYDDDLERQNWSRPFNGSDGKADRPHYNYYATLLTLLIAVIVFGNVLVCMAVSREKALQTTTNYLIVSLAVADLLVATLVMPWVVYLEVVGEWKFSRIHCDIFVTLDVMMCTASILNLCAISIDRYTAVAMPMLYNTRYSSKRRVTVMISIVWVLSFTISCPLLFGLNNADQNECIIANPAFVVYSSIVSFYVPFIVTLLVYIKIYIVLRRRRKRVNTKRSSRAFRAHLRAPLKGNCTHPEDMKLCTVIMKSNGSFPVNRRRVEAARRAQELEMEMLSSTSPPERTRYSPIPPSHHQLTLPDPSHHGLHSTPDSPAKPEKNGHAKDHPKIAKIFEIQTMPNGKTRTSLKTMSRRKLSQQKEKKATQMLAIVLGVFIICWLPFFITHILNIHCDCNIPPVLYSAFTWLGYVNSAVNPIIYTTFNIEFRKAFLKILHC
KiSS-1 receptor (Homo sapiens), sequence (Q969F8 whole entry, looked up): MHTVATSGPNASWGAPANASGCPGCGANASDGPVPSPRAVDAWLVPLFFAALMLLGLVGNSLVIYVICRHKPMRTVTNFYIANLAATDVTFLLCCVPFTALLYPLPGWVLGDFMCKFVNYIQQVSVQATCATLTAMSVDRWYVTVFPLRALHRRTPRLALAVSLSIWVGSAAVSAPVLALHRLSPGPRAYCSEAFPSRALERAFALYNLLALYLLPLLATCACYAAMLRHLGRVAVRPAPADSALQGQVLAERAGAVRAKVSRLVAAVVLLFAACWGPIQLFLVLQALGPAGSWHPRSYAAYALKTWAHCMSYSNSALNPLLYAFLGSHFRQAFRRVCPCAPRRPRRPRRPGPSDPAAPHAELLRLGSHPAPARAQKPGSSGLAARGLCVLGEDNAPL
Beta-2 adrenergic receptor (Homo sapiens), sequence (P07550 whole entry, looked up): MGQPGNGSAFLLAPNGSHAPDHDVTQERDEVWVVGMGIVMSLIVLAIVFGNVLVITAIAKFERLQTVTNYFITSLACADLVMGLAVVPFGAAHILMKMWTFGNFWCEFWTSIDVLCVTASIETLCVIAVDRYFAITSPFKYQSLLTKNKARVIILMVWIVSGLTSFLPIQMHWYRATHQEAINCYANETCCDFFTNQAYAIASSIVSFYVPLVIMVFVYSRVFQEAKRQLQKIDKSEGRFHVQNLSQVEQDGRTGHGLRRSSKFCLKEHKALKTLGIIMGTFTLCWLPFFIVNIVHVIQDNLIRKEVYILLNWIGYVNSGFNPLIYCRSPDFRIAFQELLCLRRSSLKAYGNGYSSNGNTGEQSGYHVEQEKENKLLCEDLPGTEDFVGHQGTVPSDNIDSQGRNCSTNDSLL

| Compound | Potency [1] | Potency [2] | outcome [3] | outcome [4] | Potency [5] | Potency [6] | Potency [7] | Potency [8] | Potency [9] | Potency [10] | Potency [11] | Potency [12] | Potency [13] | Potency [14] | Potency [15] | Potency [16] | Potency [17] | Potency [18] | Potency [19] | Potency [20] |
| --- | --- | --- | --- | --- | --- | --- | --- | --- | --- | --- | --- | --- | --- | --- | --- | --- | --- | --- | --- | --- |
| CC1CC(C)C(=O)C1=O (stereo not given) | inactive | inactive | inactive | inactive | inactive | inactive | inactive | inactive | inactive | inactive | inactive | inactive | inactive | inactive | inactive |  |  |  |  |  |
| CCN(CC)CCNc1ccc(CNC=O)c2sc3ccc(OC)cc3c(=O)c12 | 24.3 µM (active) | inactive | inactive | inactive | inactive | inactive | inactive | inactive |  | inactive | 3.89 µM (active) | inactive | inactive |  |  | 10.6 µM (active) | 21.7 µM (active) | inactive | inactive |  |
| CCCCCCCCCCCC[N+](C)(C)CC(=O)[O-] | inactive | inactive | inactive | inactive | inactive | inactive | inactive | inactive |  |  |  | inactive | inactive | inactive | inactive | inactive |  | inactive | inactive | inactive |
| CCC(=O)Oc1ccc2c(c1)CC[C@@H]1[C@@H]2CC[C@@]2(C)[C@H]1C[C@@H](OC(=O)CC)[C@@H]2OC(=O)CC | inactive | inactive | inactive | inactive | inactive | inactive | inactive | inactive |  | inactive | inactive | inactive |  | inactive |  |  |  |  | inactive | inactive |
| CC(=O)OCC(C)C | inactive | inactive | inactive | inactive | inactive | inactive | inactive |  | inactive | inactive | inactive | inactive | inactive | inactive | inactive |  | inactive | inactive | inactive | inactive |
| OC1CCCc2ccccc21 (stereo not given) | inactive |  | inactive | inactive | inactive | inactive | inactive | inactive | inactive | inactive | inactive | inactive | inactive | inactive |  | inactive |  |  | inactive |  |
| [Cl][Sc]([Cl])[Cl] | inactive |  | inactive | inactive | inactive | inactive | inactive | inactive | inactive | inactive | inactive | inactive | inactive | inactive | inactive | inactive | inactive |  |  | inactive |
| COC(=O)c1cc(C(=O)OC)cc(S(=O)(=O)O)c1 | inactive |  | inactive | inactive | inactive | inactive | inactive | inactive | inactive | inactive | inactive | inactive | inactive |  | inactive | inactive | inactive |  | inactive | inactive |
| COC(=O)c1ccc(NC(C)=O)cc1OC |  | inactive | inactive | inactive | inactive | inactive | inactive | inactive | inactive | inactive | inactive |  | inactive | inactive | inactive |  | inactive | inactive | inactive | inactive |
| CN1CCN(N)CC1 |  | inactive | inactive | inactive |  | inactive | inactive |  | inactive | inactive | inactive | inactive | inactive | inactive | inactive | inactive | inactive |  |  | inactive |
| CCC=CC#N |  | inactive | inactive | inactive | inactive | inactive | inactive | inactive | inactive | inactive | inactive | inactive | inactive | inactive | inactive | inactive |  |  | inactive | inactive |
| CC1(C)S[C@@H]2[C@H](NC(=O)Cc3ccccc3)C(=O)N2[C@H]1C(=O)O (tested in a mixture with another compound) | inactive |  | inactive | inactive | inactive | inactive | inactive | inactive | inactive |  |  |  | inactive | inactive | inactive |  | inactive | inactive | inactive | inactive |
| COc1ccc(C2C(=O)c3ccccc3C2=O)cc1 |  | inactive | inactive |  | inactive | inactive | inactive | inactive | inactive |  |  |  | inactive | inactive | inactive |  | inactive |  | inactive | inactive |
| C=C(C)C(=O)OCCCC | inactive |  | inactive | inactive | inactive | inactive | inactive |  | inactive | inactive | inactive | inactive | inactive | inactive |  | inactive | inactive | inactive |  | inactive |
| CC(C)(O)c1ccc(CNC(=O)c2cccnc2Oc2ccc3nonc3c2)cc1 | inactive |  |  | inactive | inactive | inactive | inactive | inactive | inactive | inactive | inactive | inactive |  | inactive | inactive | inactive |  |  |  | inactive |
| CCCCCN(CCCCC)C(=O)C(CCC(=O)O)NC(=O)c1ccc(Cl)c(Cl)c1 (stereo not given) | inactive | inactive |  | inactive | inactive | inactive | inactive |  |  | inactive | inactive | inactive |  | inactive | inactive | inactive | inactive |  | inactive | inactive |
